This passage reports growth results from PubChem BioAssay (NCI).

About 83,000 compounds went through this panel and 20% of them were active in at least one assay; those are over-represented in the sample as a whole.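 Step 1: grow cells in 96-well plates. Step 2: add test compound at a single concentration. Step 3: incubate 48 h. Step 4: record percent growth.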 Unmarked numbers belong to inactive results. The source made the active and inactive calls. How the source made its calls: active means growth percent below 10; inactive means the rest.

This assay deals with HOP-92 NSCLC. The experiment in a line: NCI-60 one-dose screen, 48 h (100 = growth as untreated, 0 = no growth, -100 = all killed). The settings on record: 10 µM unless noted.
As to `COc1cc(C2=NN(C(C)=O)C(c3ccc(N4CCOCC4)cc3)C2)cc(OC)c1OC` (stereo not given), the growth was 92.4%.
Take `COc1ccc([C@H]2c3[nH]c4ccccc4c3C[C@@H]3C(=O)N(C4CCN(Cc5ccccc5)CC4)CC(=O)N23)c(OC)c1`: the growth was 68%.
`COc1ccc([C@H]2[C@H](O)C(=O)N2c2cc(OC)c(OC)c(OC)c2)cc1Cl`: the growth was -6.45% (active).
As for `COc1ccc(/C=C/C(=O)c2nnn(-c3ccc(C(=O)O)cc3)c2C)cc1OC`, the figure is 102%.
For the compound `O=[N+]([O-])c1ccc(-c2nnc(SCc3ccc(O)c4ncccc34)n2-c2ccccc2)cc1`, the growth is -24.4% (active).
In the case of `O=C(NCCCNc1cc(-c2cn(-c3ccccc3)nc2-c2cccc(O)c2)ccn1)Nc1cccc(C(F)(F)F)c1`, the growth is 40.2%.
In the case of `CC(C)C(=O)Nc1ccc(-c2nc(-c3cccc(O)c3)c(-c3ccnc(Br)c3)[nH]2)cc1`, the growth was 39.5%.
As for `Cc1cc(F)cc(NS(=O)(=O)c2ccc(-c3cnc(C4CC4)o3)cc2)c1`, the figure is 35.6%.
Take `CCOC(=O)c1c(NCC(=O)Nc2cccc(Cl)c2)sc2c1CCCC2`: the growth was 96.3%.
`O=S(=O)(Nc1cc(Cl)cc(Cl)c1)c1ccc(-c2cnc(C3CC3)o2)cc1`: the growth is 64.6%.
As for `COc1cc2c3c(n(CCCNC4CCC4)c(=O)c2cc1OC)-c1cc2c(cc1C3=O)OCO2`, the growth was 87.9%.
Turning to `CC(=O)NC(C)(C)C(=O)N[C@@H](C)C(=O)NC(C)(C)C(=O)N[C@@H](C)C(=O)NC(C)(C)C(=O)N[C@@H](C)C(=O)N[C@@H](CCC(N)=O)C(=O)NC(C)(C)C(=O)N[C@H](C(=O)NC(C)(C)C(=O)NCC(=O)N[C@@H](CC(C)C)C(=O)NC(C)(C)C(=O)N1CCC[C@H]1C(=O)N[C@H](C(=O)NC(C)(C)C(=O)NC(C)(C)C(=O)N[C@@H](CCC(N)=O)C(=O)N[C@@H](CCC(N)=O)C(=O)N[C@H](CO)CC1CCCCC1)C(C)C)C(C)C`, the growth is -13.3% [5 µM] (active).
Regarding `Cc1nn(-c2ccc(Cl)cc2)c(C)c1N=Nc1ccc2oc(=O)ccc2c1`, the growth was 76.8%.
For `O=C(NCCNc1cc(-c2cn(-c3ccccc3)nc2-c2cccc(O)c2)ccn1)Nc1ccc(Cl)c(C(F)(F)F)c1`, the growth was 44%.
For the compound `CN(c1ccc(Br)cc1)S(=O)(=O)c1ccc(-c2cnc(C3CC3)o2)cc1`, the growth was 87.1%.
As for `CC(C)C[C@H]1C(=O)O[C@H](C(C)C)C(=O)N(C)[C@@H](C(C)C)C(=O)O[C@H](C(C)C)C(=O)N(C)[C@@H](C(C)C)C(=O)O[C@H](C(C)C)C(=O)N1C`, the figure is -23.2% (active).
As to `CCCC(=O)NC(c1cccnc1)c1cc(Cl)c2cccnc2c1O` (stereo not given), the growth was -5.51% (active).
On to `Nc1nc(-c2cccc([N+](=O)[O-])c2)c(N=Nc2ccccc2[N+](=O)[O-])s1`, for which the growth is -28.4% (active).
Consider `C/C(=N\NC(=O)CSc1nc2sc3c(c2c(=O)n1-c1ccccc1)CCC(C)C3)c1ccc(Cl)cc1` (stereo not given), for which the growth is -1.5% (active).
The same measure for `C#C[C@]1(O)CC[C@H]2[C@@H]3CC=C4c5sc(Nc6nc(C)cc(OC)n6)nc5CC[C@]4(C)[C@H]3CC[C@@]21C`: 43.9%.
As to `CN1CCN(c2ccc(NC(=O)Nc3ccc4c(ccn4-c4cccc(C(N)=O)n4)c3)cc2C(F)(F)F)CC1`, the growth is 119%.
The same measure for `COc1ccc(NS(=O)(=O)c2ccc(-c3cnc(C4CC4)o3)cc2)cc1Cl`: 55.4%.
Take `COc1ccc(-c2ccc3c4c(cccc24)C(=O)N(N2C(=O)c4cccc5cccc(c45)C2=O)C3=O)cc1`: the growth was 75.6%.
With `N#Cc1c(NC(=O)c2ccc(F)c(Cl)c2)sc2c1CCC(=O)C2`, the growth is -37.4% (active).
As for `Nc1ccc(-c2nnc(SCc3ccc(O)c4ncccc34)o2)cc1`, the growth is -36.8% (active).
The same measure for `IP(CCCCCCCCCCSc1n(Cc2ccc3ccccc3c2)c(-c2ccccc2)c(-c2ccccc2)[n+]1Cc1ccc2ccccc2c1)(c1ccccc1)(c1ccccc1)c1ccccc1`: -77.8% (active); for `Cc1cc(Cl)cc(NS(=O)(=O)c2ccc(-c3cnc(C4CC4)o3)cc2)c1`: 66.5%.
With `COc1cc(/C=N/n2cnc3oc(-c4ccccc4)cc3c2=N)cc(CN2CCCCC2)c1O`, the growth was 86.2%.
With `CCOC(=O)c1c(NC(=O)c2ccc(C(C)(C)C)cc2)sc2cc(OCCN3CCCCC3)ccc12`, the growth was 66.1%.
Take `CC(=O)c1sc(Nc2cccc(Nc3nc(C)c(C)s3)c2)nc1C`: the growth is 63.6%.
